Source: PubChem BioAssay (NCATS)
Records with an inconclusive call do not appear. Activity calls are given as the source filed them. Calls follow the shape of the dose curve; as a rule, active = well fitted cell-killing curve with a large enough effect; inconclusive = small, poorly fitted or top-dose-only effect, or effect the other way; inactive = no such curve, though single readings can be large or run the other way.

Assay: Quantitative High-Throughput drug screen in 47 multiple myeloma cell lines against the NCATS MIPE library collection: KMS21BM_JCRB cell viability assay (AID 1918974)
Conditions: ATP luminescence, 48 h; viability: at 45.8 µM
Source text: PI: Beverly A. Mock Ph.D.
Laboratory of Cancer Biology and Genetics,
Center for Cancer Research, National Cancer Institute,
National Institute of Health, Bethesda, Maryland
Drug resistance and disease progression are common in multiple myeloma (MM) patients, underscoring the need for new therapeutic combinations. […] We hypothesized that effective combinations would reduce MYC expression and enhance p16 activity. […] These preclinical data identify potentially useful drug combinations for evaluation in drug-resistant MM and reveal potential mechanisms of combined drug sensitivity.
Described herein is the primary MIPE qHTS used to cherrypick compounds. Validated compounds were then further tested for potential synergistic activiy.
[1] Peat TJ, Gaikwad SM, Dubois W, Gyabaah-Kessie N, Zhang S, Gorjifard S, Phyo Z, Andres M, Hughitt VK, Simpson RM, Miller MA, Girvin AT, Taylor A, Williams D, D'Antonio N, Zhang Y, Rajagopalan A, Flietner E, Wilson K, Zhang X, Shinn P, Klumpp-Thomas C, McKnight C, Itkin Z, Chen L, Kazandijian D, Zhang J, Michalowski AM, Simmons JK, Keats J, Thomas CJ, Mock BA. Drug combinations identified by high-throughput screening promote cell cycle transition and upregulate Smad pathways in myeloma. Cancer Lett. 2023 Aug 1;568:216284. doi: 10.1016/j.canlet.2023.216284. Epub 2023 Jun 24. PMID: 37356470; PMCID: PMC10408729.
SEQUENCE No. (e.g., 1, 2, 3, etc.); […] (e.g., Cells, Incubation, Reagent, etc.); VALUE and DESCRIPTION.
1; Cells; 5 uL; white, solid bottom 1536-well Greiner assay plate.
2; Compounds; 23 nL; Kalypsis pin tool (Wako USA) equipped with a 1536-well pin head to transfer to the assay plates.
3; Incubation; 48 hours; 37C incubation.
4; Reagent;5uL; CellTiter Glo (Promega).
5; Detector; 425V; Luminescence; Viewlux PerkinElmer.
NOTES (numbers refer to Sequence numbers above)
1. The cell-based screening methods employed in this study were like those previously published. Briefly, the corresponding myeloma cell lines were screened in 1,536-well plates with 500 cells, 5-uL per well for inhibition of cell viability (assessed by measuring ATP levels with CellTiterGlo).
2. NCATS MIPE 4.0 library of approved and investigational drugs were added using the Kalypsis pin tool. Wells treated with DMSO only for 100% viability and media only wells for 0% viability were used as controls.
3. The assay plates were covered and incubated for 48 hours in a 37C, 5% CO2 incubator with controlled humidity.
4. After 48 hours, CellTilter-GloTM luminescent substrate mix (Promega) reagent was added to the assay plate and plates we incubated for 5 min at room temperature.
5. Signal was measured as median relative luminescence units on a ViewLux (PerkinElmer) multiplate reader.
[1] Heske CM, Davis MI, Baumgart JT, Wilson K, Gormally MV, Chen L, Zhang X, Ceribelli M, Duveau DY, Guha R, Ferrer M, Arnaldez FI, Ji J, Tran HL, Zhang Y, Mendoza A, Helman LJ, Thomas CJ. Matrix Screen Identifies Synergistic Combination of PARP Inhibitors and Nicotinamide Phosphoribosyltransferase (NAMPT) Inhibitors in Ewing Sarcoma. Clin Cancer Res. 2017 Dec 1;23(23):7301-7311. doi: 10.1158/1078-0432.CCR-17-1121. Epub 2017 Sep 12. PMID: 28899971; PMCID: PMC6636827.
Potency is read from the fitted curve at half-maximal effect.

Row | Structure (SMILES) | Potency
1 | CC1=C(CC(=O)O)c2cc(F)ccc2C1=Cc1ccc(S(C)=O)cc1 (stereo not given) | 20.9 µM (active)
2 | CC[C@H](NC(=O)[C@H](C)NC)C(=O)N1C[C@@H](O)C[C@H]1Cc1c(-c2[nH]c3cc(F)ccc3c2C[C@H]2C[C@H](O)CN2C(=O)[C@H](CC)NC(=O)[C@H](C)NC)[nH]c2cc(F)ccc12 | 0.526 µM (active)
3 | CC[C@]1(O)C[C@H]2CN(CCC3=c4ccccc4=N[C]3[C@@](C(=O)OC)(c3cc4c(cc3OC)N(C)[C@H]3[C@@](O)(C(N)=O)[C@H](O)[C@]5(CC)C=CCN6CC[C@]43[C@@H]65)C2)C1 | 0.0935 µM (active)
4 | CCc1cccc(CC)c1NC(=O)N1Cc2[nH]nc(NC(=O)c3ccc(N4CCN(C)CC4)cc3)c2C1 | 3.72 µM (active)
5 | CCC[C@H](N[C@@H](C)C(=O)N1[C@@H]2CCCC[C@H]2C[C@H]1C(=O)O)C(=O)OCC | inactive
6 | CCC=CC[C@H]1C(=O)CC[C@@H]1CC(=O)OC | inactive
7 | Cc1cc(CS(=O)(=O)c2ccccc2)cc(OCc2ccc(CN3CCC[C@H]3CO)cc2)c1 | 1.18 µM (active)
8 | CCC(=O)N1CCN(c2ccc(-n3c(=O)ccc4cnc5ccc(-c6cnc7ccccc7c6)cc5c43)cc2C(F)(F)F)CC1 | 0.0372 µM (active)
9 | N#Cc1ccc(Oc2ccc3c(c2)COB3O)cc1 | 3.32 µM (active)
10 | CCN1C[C@H](C)n2c(c(O)c3c(=O)n(Cc4ccc(F)c(Cl)c4)nc(C(=O)NC)c32)C1=O | inactive
11 | COc1ccc2c(c1)c(C1=C(c3c[nH]c4ccccc34)C(=O)NC1=O)cn2CCCN(C)C | 0.469 µM (active)
12 | c1cc(OCCN2CCCCC2)cc(-c2n[nH]c3ccc(-c4ncn[nH]4)cc23)c1 | 3.72 µM (active)
13 | CC(C)Oc1cc(Nc2nc(N[C@@H](C)c3ccc(F)cn3)ncc2Cl)[nH]n1 | 5.26 µM (active)
14 | Cc1csc(-c2nnc(Nc3ccc(Oc4ncccc4-c4ccnc(N)n4)cc3)c3ccccc23)c1 | 18.7 µM (active)
15 | Cn1c(=O)c(-c2c(Cl)cccc2Cl)cc2cnc(Nc3cccc(C(=O)O)c3)nc21 | 0.0833 µM (active)
16 | CN(C)CC[C@H](CSc1ccccc1)Nc1ccc(S(=O)(=O)NC(=O)c2ccc(N3CCN(Cc4ccccc4-c4ccc(Cl)cc4)CC3)cc2)cc1[N+](=O)[O-] | 0.0833 µM (active)
17 | COc1ccc(-c2nc3ccc(C4=NNC(=O)CC4C)cc3[nH]2)cc1 (stereo not given) | inactive
18 | CCNC(=O)Nc1ccc(Oc2ncnc(N)c2C=NOC)cc1Cl | 2.35 µM (active)
19 | CSc1cccc(Nc2ncc3cc(-c4c(Cl)cccc4Cl)c(=O)n(C)c3n2)c1 | 0.0209 µM (active)
20 | CC(C)n1c(C=C[C@H](O)C[C@H](O)CC(=O)O)c(-c2ccc(F)cc2)c2ccccc21 | 29.6 µM (active)

Row | Structure (SMILES) | Potency
21 | O=C(c1ccc(C=Cc2n[nH]c3ccccc23)cc1)N1CCNCC1 | 0.59 µM (active)
22 | O=C(c1ccc(C(=O)N2CCC(N3CCCC3)CC2)c(Nc2ccccc2)c1)N1CCC(N2CCCC2)CC1 | inactive
23 | C=C1[C@H](n2cnc3c(=O)[nH]c(N)nc32)C[C@H](O)[C@H]1CO | 1.32 µM (active)
24 | OCCn1cc(-c2ccc3c(c2)CCC3=NO)c(-c2ccncc2)n1 | 8.33 µM (active)
25 | O=c1[nH]nc(OCCCc2ccc(Cl)cc2)c(NCc2cccnc2)c1Br | 4.69 µM (active)
26 | CCC(=O)OCC(=O)[C@@]1(OC(=O)CC)[C@@H](C)C[C@@H]2[C@H]3CCC4=CC(=O)C=C[C@]4(C)[C@@]3(F)[C@@H](O)C[C@@]21C | 2.64 µM (active)
27 | COc1cc2nc(-c3cc(F)ccc3O)nc(N[C@@H]3CNC[C@@H]3C(C)(C)O)c2cc1OC | 0.935 µM (active)
28 | CC(C)(C)c1nc(-c2cccc(NS(=O)(=O)c3c(F)cccc3F)c2F)c(-c2ccnc(N)n2)s1 | 2.35 µM (active)
29 | CN1CCN(c2cccc(Nc3nc4c(-c5ccc(S(C)(=O)=O)cc5)cccn4n3)c2)CC1 | 3.32 µM (active)
30 | Cc1cnc(Nc2cccc(CN3CCOCC3)c2)nc1Nc1cccc(S(=O)(=O)NC(C)(C)C)c1 | 0.833 µM (active)
31 | OC1CCC(Nc2ncc3nc(Nc4c(F)cc(F)cc4F)n([C@@H]4CCOC4)c3n2)CC1 (stereo not given in full) | 4.69 µM (active)
32 | N#CC(=C1Nc2ccccc2S1)c1ccnc(OCc2ccc(CN3CCOCC3)cc2)n1 | 0.0264 µM (active)
33 | NC(=O)c1ncn([C@@H]2O[C@H](CO)[C@@H](O)[C@@H]2O)n1 | inactive
34 | CNC(=O)[C@H](CC1=CN=C2C=CCC=C12)NC(=O)[C@@H](CC(=O)NO)CC(C)C | 0.105 µM (active)
35 | CCOc1ccccc1N=Nc1c(C)[nH]n(-c2nc(-c3ccccc3)cs2)c1=O | inactive
36 | CCC(C)SSc1ncc[nH]1 (stereo not given) | 8.33 µM (active)
37 | Clc1ccc(COC(Cn2ccnc2)c2ccc(Cl)cc2Cl)c(Cl)c1 (stereo not given) | 37.2 µM (active)
38 | N#CC(c1ccc(Cl)cc1)c1c(Cl)cc(-n2ncc(=O)[nH]c2=O)cc1Cl (stereo not given) | 0.235 µM (active)
39 | COc1cc(N2CCN(C)CC2)ccc1Nc1nc(N)c(C(=O)c2c(Cl)cccc2Cl)s1 | 10.5 µM (active)
40 | Nc1ncnc2c1ncn2[C@@H]1O[C@H](CO)[C@@H](O)[C@@H]1O | 0.209 µM (active)
